# Results as given in PubChem BioAssay AID624139 (Broad Institute, 2012).
# Hit rate of the full screen: of about 17,000 compounds, about 220 (1.3%) were called active.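 How the source made its calls: active means spot fluorescence over background significantly raised, with a chance value under 7% in all four replicate spots of the compound; inactive means the rest.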 The list comes from a sample in which actives are over-represented; it also holds similar structures and randomly drawn compounds.
# Target: Nuclear factor NF-kappa-B p105 subunit (Homo sapiens) (UniProt P19838)
# Sequence (P19838 1-433 limits assumed): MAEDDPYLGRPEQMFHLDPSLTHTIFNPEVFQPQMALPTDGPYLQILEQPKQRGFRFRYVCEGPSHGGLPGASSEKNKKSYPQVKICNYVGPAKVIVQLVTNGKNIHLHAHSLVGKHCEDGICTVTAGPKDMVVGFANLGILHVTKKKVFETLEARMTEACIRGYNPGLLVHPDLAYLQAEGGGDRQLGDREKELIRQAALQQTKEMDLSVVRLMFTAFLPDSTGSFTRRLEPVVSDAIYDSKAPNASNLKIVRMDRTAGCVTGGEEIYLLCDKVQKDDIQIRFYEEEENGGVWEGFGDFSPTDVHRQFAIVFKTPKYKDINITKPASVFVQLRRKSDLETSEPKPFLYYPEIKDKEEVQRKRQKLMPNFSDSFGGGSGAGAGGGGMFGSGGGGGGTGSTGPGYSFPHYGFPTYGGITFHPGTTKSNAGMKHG
# Experiment: small molecules binding NF-kappa-B p105/p50 – biochemical, small molecule microarray, anti-His fluorescence, primary screen (AID 624139);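 further: probe protein is his-tagged human p50 processed subunit at 1 µg/ml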
row,SMILES,outcome
1,O=c1[nH]c(CSCCO)nc2c1C1(CCCCC1)Cc1ccccc1-2,inactive
2,Cc1ccc(S(=O)(=O)NCC(=O)N2CCN(c3ccccn3)CC2)cc1,inactive
3,CNC[C@H]1Oc2ccc(N(C)C)cc2CC(=O)N([C@@H](C)CO)C[C@@H]1C,inactive
4,Cc1ccc(C(=O)NCCNS(=O)(=O)c2ccccc2)cc1,inactive
5,C[C@@H]1CN([C@H](C)CO)C(=O)CCCn2cc(nn2)CO[C@H]1CN(C)C(=O)Nc1ccc(N2CCCCC2)cc1,inactive
6,Cc1cc(C)c(NC(=O)CCCC(=O)O)c(C)c1,inactive
7,O=C1O[C@H](c2ccccc2)[C@H](c2ccccc2)N2[C@H]1[C@@H](C(=O)N1CCN(c3ncccn3)CC1)[C@]1(C(=O)Nc3ccccc31)[C@H]2c1ccc(OCCO)cc1,inactive
8,CCOC(=O)c1sc(NC(=S)Nc2ccc3c(c2)OCCO3)c(C(=O)OCC)c1C,inactive
9,COc1cccc(OC)c1C(=O)NC(=S)NCc1ccco1,inactive
10,O=C(N1CCCCC1)[C@@]1(CCS(=O)(=O)c2ccccc2)N=C(c2ccc(OCCCO)cc2)O[C@H]1c1ccccc1,inactive
11,C[C@@H]1CCCCO[C@@H](CN(C)S(=O)(=O)c2ccccc2)[C@@H](C)CN([C@@H](C)CO)C(=O)c2cc(NS(=O)(=O)c3cn(C)cn3)ccc2O1,inactive
12,C[C@@H]1CCCCO[C@H](CN(C)C(=O)C2CCCCC2)[C@@H](C)CN([C@@H](C)CO)C(=O)c2cc(NC(=O)Nc3ccccc3)ccc2O1,active
13,C[C@@H]1CCCCO[C@@H](CN(C)Cc2ccncc2)[C@H](C)CN([C@H](C)CO)C(=O)c2cc(N(C)C)ccc2O1,inactive
14,C[C@@H]1CN([C@H](C)CO)C(=O)c2cc(NC(=O)C3CC3)ccc2O[C@@H]1CN(C)C,inactive
15,C[C@@H]1CN([C@H](C)CO)C(=O)Cc2cc(NC(=O)C3CC3)ccc2O[C@H]1CN(C)Cc1ccc(Cl)c(Cl)c1,active
16,Cc1ccc(NC(=O)c2ccc(NCc3cccnc3)c([N+](=O)[O-])c2)cc1,inactive
17,C[C@H]1CCCCO[C@@H](CN(C)C(=O)Nc2ccccc2)[C@@H](C)CN([C@@H](C)CO)C(=O)c2cc(NC(=O)CCC(F)(F)F)ccc2O1,inactive
18,Cc1noc(C)c1S(=O)(=O)Nc1ccc2c(c1)C(=O)N([C@@H](C)CO)C[C@H](C)[C@@H](CN(C)C)OCCCC[C@@H](C)O2,inactive
19,Cc1ccc(S(=O)(=O)N2CCCC2C(=O)NCCO)cc1 (stereo not drawn),inactive

row,SMILES,outcome
1,Cc1cc(C(=O)Nc2cccc3c2O[C@H](CN(C)C(=O)Nc2ccccc2)[C@@H](C)CN([C@H](C)CO)C3=O)n(C)n1,inactive
2,C[C@@H]1CN([C@@H](C)CO)C(=O)c2cc(NC(=O)C3CCCCC3)ccc2O[C@@H](C)CCCCO[C@@H]1CN(C)C(=O)Nc1ccccc1,inactive
3,COc1cc(/C=C/C(=O)NCCc2ccc(O)cc2)ccc1O,inactive
4,CC(C)NC(=O)Nc1ccc2c(c1)C(=O)N([C@H](C)CO)C[C@@H](C)[C@H](CN(C)S(C)(=O)=O)O2,inactive
5,C=CCn1c(=O)c(C(=O)NCc2ccccn2)c(O)c2ccccc21,inactive
6,COc1ccc(CN(C)C[C@@H]2Oc3ccc(NC(=O)c4ccncc4)cc3CC(=O)N([C@H](C)CO)C[C@H]2C)cc1,inactive
7,C[C@@H]1CCCCO[C@H](CN(C)C(=O)CCCN(C)C)[C@@H](C)CN([C@@H](C)CO)C(=O)c2cc(NC(=O)c3ccncc3)ccc2O1,inactive
8,C[C@@H]1CCCCO[C@@H](CN(C)Cc2ccccc2)[C@H](C)CN([C@H](C)CO)C(=O)c2cc(NS(=O)(=O)c3cccs3)ccc2O1,inactive
9,COc1ccc(S(=O)(=O)N(C)C[C@H]2Oc3ccc(NC(=O)CCC(F)(F)F)cc3CC(=O)N([C@H](C)CO)C[C@@H]2C)cc1,inactive
10,C[C@H](CO)N1C[C@H](C)[C@H](CN(C)C(=O)NC2CCCC2)Oc2ncc(-c3ccc(F)cc3)cc2C1=O,inactive
11,CC1OC(Oc2cc(O)c3c(=O)c(OC4OCC(O)C(O)C4O)c(-c4ccc(O)cc4)oc3c2)C(O)C(O)C1O (stereo not drawn),inactive
12,N#Cc1c(SCC(=O)Nc2ccccc2)ncc2cc3ccccc3nc12,inactive
13,COc1ccc(C#Cc2ccc3c(c2)[C@]2(C(=O)N3)[C@H](c3ccccc3OCCO)N3[C@H](c4ccccc4)[C@H](c4ccccc4)OC(=O)[C@H]3[C@@H]2C(=O)N2CCCCCCC2)cc1,active
14,C[C@@H]1CN([C@@H](C)CO)C(=O)Cc2cc(NC(=O)Cc3ccccc3)ccc2O[C@@H]1CN(C)C(=O)Nc1ccc2c(c1)OCO2,inactive
15,C[C@@H]1CN([C@@H](C)CO)C(=O)c2cc(NS(=O)(=O)c3ccccc3)ccc2O[C@@H](C)CCCCO[C@H]1CN(C)C(=O)C1CCCCC1,inactive
16,CC(C)NC(=O)N(C)C[C@H]1Oc2ccc(NS(=O)(=O)c3cn(C)cn3)cc2CC(=O)N([C@@H](C)CO)C[C@H]1C,inactive
17,C[C@H](CO)N1C[C@H](C)[C@@H](CN(C)Cc2cccc3c2OCCCO3)OCc2cn(nn2)CCCC1=O,inactive
18,C[C@@H]1CCCCO[C@H](CN(C)S(=O)(=O)c2cccs2)[C@@H](C)CN([C@@H](C)CO)C(=O)c2cc(NC(=O)Nc3ccc4c(c3)OCO4)ccc2O1,inactive
19,CC(C)NC(=O)N(C)C[C@H]1OCCCC[C@H](C)Oc2ccc(NC(=O)CCC(F)(F)F)cc2C(=O)N([C@H](C)CO)C[C@H]1C,inactive
